Test results published in ChEMBL document CHEMBL3433997, “St. Jude Leishmania screening dataset” (2016).

Experiments:
Type in all cases: functional
[1] = target: Solute carrier family 2, facilitated glucose transporter member 1 (Homo sapiens) (UniProt P11166); test: ST_JUDE_LEISH: Cytotoxicity at 2uM final concentration against transgenic Leishmania Mexicana promastigotes LmGLUT1 that are glucose transport deficient and complemented with the human glucose transporter GLUT1. Activity is measured by DNA content using SYBR green in vitro
Solute carrier family 2, facilitated glucose transporter member 1 (Homo sapiens), sequence (P11166 whole entry): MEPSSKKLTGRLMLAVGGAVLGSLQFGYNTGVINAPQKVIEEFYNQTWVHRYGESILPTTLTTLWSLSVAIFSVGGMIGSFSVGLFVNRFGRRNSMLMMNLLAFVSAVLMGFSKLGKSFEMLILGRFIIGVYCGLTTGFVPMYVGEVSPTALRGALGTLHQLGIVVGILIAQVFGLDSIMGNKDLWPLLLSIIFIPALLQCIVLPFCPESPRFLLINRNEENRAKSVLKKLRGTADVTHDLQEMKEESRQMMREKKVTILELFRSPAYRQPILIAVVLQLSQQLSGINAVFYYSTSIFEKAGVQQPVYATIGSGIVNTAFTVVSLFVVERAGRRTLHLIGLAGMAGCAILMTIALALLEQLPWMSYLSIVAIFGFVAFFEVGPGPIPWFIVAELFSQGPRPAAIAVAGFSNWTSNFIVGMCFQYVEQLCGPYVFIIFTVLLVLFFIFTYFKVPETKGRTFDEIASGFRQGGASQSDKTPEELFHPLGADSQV

[2] = target: Hexose transporter 1 (Plasmodium falciparum) (UniProt O97467); test: ST_JUDE_LEISH: Cytotoxicity at 2uM final concentration against transgenic Leishmania Mexicana promastigotes LmPfHT that are glucose transport deficient and complemented with the Plasmodium falciparum hexose transporter. Activity is measured by DNA content using SYBR green in vitro
[3] = target: Glucose transporter (Leishmania mexicana) (UniProt O61059); test: ST_JUDE_LEISH: Cytotoxicity at 2uM final concentration against transgenic Leishmania Mexicana promastigotes LmGT2 that are glucose transport deficient and complemented with the L. Mexicana glucose transporter 2. Activity is measured by DNA content using SYBR green in vitro

Compound | inhibition [1] | inhibition [2] | inhibition [3]
CCc1ccc(N2C(N)=NC(N)=NC2(C)C)cc1 | 0.74% | 1.29% | 2.09%
COc1ccc(CNCC2CCC(CNCCc3ccccc3)CC2)cc1Cl (configuration not stated) | 1.1% | 2.42% | 2.3%
COc1cc(NCC(CN)Cc2ccc3c(c2)OCO3)nc2ccccc12 (configuration not stated) | 4.7% | 3.95% | 5.88%
O=C(OCc1ccccc1)N1CCc2c([nH]c3ccccc23)C1CCC(F)(F)F (configuration not stated) | 3.72% | 2.6% | 0.12%
O=C(Nc1ccc(-c2nc3ccccc3[nH]2)cc1)c1cccc([N+](=O)[O-])c1 | 1.01% | -1.86% | -1.09%
Cc1ccc(Sc2ccc(NC(=O)CN3CCN(C(=O)c4ccco4)CC3)cc2)cc1C | 9.84% | 9.65% | 6.7%
Cc1nn(C)c(C)c1CN(Cc1nc(-c2cccc(Oc3ccccc3)c2)oc1C)C1CC1 | 4.08% | 4.11% | 5.34%
CCOc1ccc2[nH]c(C)cc(=NN=Cc3ccccc3)c2c1 | 3.33% | 2.11% | 2.8%
COc1ccc(Oc2ccc(-c3c(O)cc(C)nc3C)cc2)cc1 | 2.96% | 3.75% | 1.27%
Cc1cccc2nc(-c3ccc(-c4ccc(CN5CCN(CCC#N)CC5)cc4)cc3)[nH]c12 | 15.7% | 14.1% | 11.8%
NCCc1cccc(-c2cnc3[nH]cc(-c4ccc(C(=O)O)cc4)c3c2)c1 | 0.56% | 0.29% | 0.03%
CCN1CCc2nc3ccccc3c(C(=O)Nc3ccc(C#N)cc3)c2C1 | -0.12% | 3.74% | -1.04%
c1ccc(-c2ccc(CNCCCNc3nc4ccccc4[nH]3)cc2)cc1 | 4.26% | 9.56% | 6.92%
Cc1cc(OCCCN2CCCCC2)ccc1NC(=O)COc1ccc(Cl)cc1C(=O)c1cc(Cl)cc(C#N)c1 | 60.8% | 19.1% | 5.79%
